{"source": "paper PMC4336329", "about": "(PLoS ONE, 2015)", "note": "The campaign covered roughly 310,000 compounds. About 14,000 (4.5%) showed an effect of 50% or more. The effect is printed as a negative number. The list comes from a sample in which strong results are over-represented; it also holds similar structures and randomly drawn compounds.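 Note: peak tail current of the secondary pulse compared with the same well before compound.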"}
{"molecular_target": "human ether-à-go-go-related gene (hERG) potassium channel (human, UniProt Q12809)", "sequence (Q12809 whole entry, looked up)": "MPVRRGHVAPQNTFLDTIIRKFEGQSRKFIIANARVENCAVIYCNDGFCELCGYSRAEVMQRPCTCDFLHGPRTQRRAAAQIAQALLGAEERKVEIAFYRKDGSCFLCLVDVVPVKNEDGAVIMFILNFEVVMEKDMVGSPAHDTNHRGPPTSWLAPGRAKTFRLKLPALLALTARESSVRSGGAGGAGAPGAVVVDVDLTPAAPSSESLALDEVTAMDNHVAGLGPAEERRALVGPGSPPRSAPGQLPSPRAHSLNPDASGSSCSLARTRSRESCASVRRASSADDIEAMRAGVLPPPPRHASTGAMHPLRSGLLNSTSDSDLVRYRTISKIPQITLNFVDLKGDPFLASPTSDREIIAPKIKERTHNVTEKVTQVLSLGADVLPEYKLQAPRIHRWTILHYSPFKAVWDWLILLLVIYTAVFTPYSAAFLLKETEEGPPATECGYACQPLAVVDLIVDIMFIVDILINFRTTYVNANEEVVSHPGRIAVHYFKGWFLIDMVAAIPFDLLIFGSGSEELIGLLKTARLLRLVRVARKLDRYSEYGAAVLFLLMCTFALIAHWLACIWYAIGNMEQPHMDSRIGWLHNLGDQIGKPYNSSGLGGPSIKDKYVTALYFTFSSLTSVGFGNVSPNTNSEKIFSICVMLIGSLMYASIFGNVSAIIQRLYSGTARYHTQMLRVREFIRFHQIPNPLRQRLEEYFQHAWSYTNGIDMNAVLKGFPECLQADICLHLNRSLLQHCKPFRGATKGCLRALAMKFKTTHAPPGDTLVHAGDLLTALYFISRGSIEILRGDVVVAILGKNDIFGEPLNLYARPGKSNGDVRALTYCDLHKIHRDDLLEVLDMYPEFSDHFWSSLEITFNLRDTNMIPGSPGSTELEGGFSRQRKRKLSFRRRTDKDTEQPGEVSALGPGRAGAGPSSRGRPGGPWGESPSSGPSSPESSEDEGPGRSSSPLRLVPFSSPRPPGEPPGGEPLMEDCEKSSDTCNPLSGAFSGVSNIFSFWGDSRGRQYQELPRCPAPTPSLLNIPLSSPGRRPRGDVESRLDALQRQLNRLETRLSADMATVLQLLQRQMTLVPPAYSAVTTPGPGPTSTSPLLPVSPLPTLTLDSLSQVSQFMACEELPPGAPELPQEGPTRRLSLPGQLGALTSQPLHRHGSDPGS", "experiment": "primary screen, population patch clamp on CHO cells stably expressing hERG; higher = less effect of the substance", "units": {"hERG current change (%, negative = inhibition) at 10uM": "%"}}
{"compound": "CC1CCCCC1NC(=O)CCNS(=O)(=O)c1ccc2c(c1)CCC(=O)N2", "note": "(stereo not shown)", "hERG current change (%, negative = inhibition) at 10uM": 6.25}
{"compound": "COC(=O)Cn1c(=O)c(=O)n(CC(=O)OC)c2ccccc21", "hERG current change (%, negative = inhibition) at 10uM": 22.7}
{"compound": "CN1c2ccccc2-c2nc3ccccc3n2C1c1ccco1", "note": "(stereo not shown)", "hERG current change (%, negative = inhibition) at 10uM": -15.3}
{"compound": "I.c1ccc2c(c1)nc(N1CCCCCC1)c1ccccc12", "hERG current change (%, negative = inhibition) at 10uM": 0.834}
{"compound": "Cc1ccc(S(=O)(=O)NC(=NC2CCCCC2)c2ccc(F)cc2)cc1", "hERG current change (%, negative = inhibition) at 10uM": -4.09}
{"compound": "CCc1ccc(-n2c(SCc3cc(=O)n4cc(Br)ccc4n3)nc3[nH]ncc3c2=O)cc1", "hERG current change (%, negative = inhibition) at 10uM": -51}
{"compound": "CC(=O)Nc1ccc2c(c1)N(S(=O)(=O)c1cccs1)CCC2", "hERG current change (%, negative = inhibition) at 10uM": -3.79}
{"compound": "COc1ccc(N2CCC(N3CCN(C)C(CCO)C3)CC2)cc1", "note": "(stereo not shown)", "hERG current change (%, negative = inhibition) at 10uM": 10.2}
{"compound": "Cc1ccc(C)c(S(=O)(=O)N2CCN(CC(=O)Nc3ccc4c(c3)OCCO4)CC2)c1", "hERG current change (%, negative = inhibition) at 10uM": -13.9}
{"compound": "COc1ccc(CCN(C)C(=O)CSc2nnc(-c3ccco3)o2)cc1OC", "hERG current change (%, negative = inhibition) at 10uM": -21.3}
{"compound": "CCCn1c(N)c(C(=O)COC(=O)c2c(C)noc2C)c(=O)n(C)c1=O", "hERG current change (%, negative = inhibition) at 10uM": -21}
{"compound": "O=C(Nc1ccccc1F)c1ccccc1-c1ccc(C(F)(F)F)cc1", "hERG current change (%, negative = inhibition) at 10uM": -5.12}
{"compound": "C=CCn1c2ccccc2c(=O)c2cc(C#Cc3ccccn3)ccc21", "hERG current change (%, negative = inhibition) at 10uM": -0.113}
{"compound": "CCCn1c(NCc2cccs2)nc2ccccc21", "hERG current change (%, negative = inhibition) at 10uM": -29.3}
{"compound": "O=C(c1cccc([N+](=O)[O-])c1)N1CCOCC1", "hERG current change (%, negative = inhibition) at 10uM": 11.7}
{"compound": "CCN(CC)c1ccc(C2C(C(C)=O)C(=O)CC(C)(O)C2C(C)=O)cc1", "note": "(stereo not shown)", "hERG current change (%, negative = inhibition) at 10uM": -13.4}
{"compound": "CCOc1cc2[nH]c(=S)n(C3CCN(Cc4ccccc4)CC3)c(=O)c2cc1OCC", "hERG current change (%, negative = inhibition) at 10uM": 17.6}
{"compound": "CC(C)C(NC(=O)c1c(F)cccc1F)C(=O)N1CCN(c2ccccc2F)CC1", "note": "(stereo not shown)", "hERG current change (%, negative = inhibition) at 10uM": -1.76}
{"compound": "CC(C)C(=O)N1CCN(c2ccccc2NC(=O)c2ccc(C#N)cc2F)CC1", "hERG current change (%, negative = inhibition) at 10uM": -72.2}
{"compound": "CCC1Oc2ccc(C)cc2N(CC(=O)NCCCN2CCCCC2C)C1=O", "note": "(stereo not shown)", "hERG current change (%, negative = inhibition) at 10uM": 3.15}
{"compound": "CC(C)(C)OC(=O)N1CCC(c2c(C(=O)NCC3CCN(C4CCCC4)C3)cnn2-c2ccc(F)cc2)CC1", "note": "(stereo not shown)", "hERG current change (%, negative = inhibition) at 10uM": -50.5}
{"compound": "CC(C)CC(=O)Nc1ccccc1-c1nnn(CC(=O)N2CCc3ccccc3C2)n1", "hERG current change (%, negative = inhibition) at 10uM": -37.3}
{"compound": "Oc1nc(-c2ccc(Br)cc2)n2ccncc12", "hERG current change (%, negative = inhibition) at 10uM": -8.14}
{"compound": "COc1ccc(Cl)cc1NC(=O)CN(C)C(=O)C1CC(=O)N(Cc2ccc(C)cc2)C1", "note": "(stereo not shown)", "hERG current change (%, negative = inhibition) at 10uM": -50}
{"compound": "Cc1cc([N+](=O)[O-])nn1CC(=O)N/N=C/c1ccccc1F", "hERG current change (%, negative = inhibition) at 10uM": -5.15}
{"compound": "CC(=O)c1cccc(NC(=O)c2ccc(Br)o2)c1", "hERG current change (%, negative = inhibition) at 10uM": -1.49}
{"compound": "COCCNCCCOc1ccc(Br)cc1Cl.O=C(O)C(=O)O", "hERG current change (%, negative = inhibition) at 10uM": -31.8}
{"compound": "CN(CC(N)=O)S(=O)(=O)c1ccc(F)cc1", "hERG current change (%, negative = inhibition) at 10uM": -15.7}
{"compound": "CCOc1ccc2nc(N3CCC(C(=O)N4CCN(C(=O)c5ccco5)CC4)CC3)sc2c1", "hERG current change (%, negative = inhibition) at 10uM": -81.7}
{"compound": "COc1ccc(CC(=O)Nc2cc(S(=O)(=O)N3CCCCC3)ccc2N2CCN(C)CC2)cc1", "hERG current change (%, negative = inhibition) at 10uM": -54}
{"compound": "O=C(c1cccc(Cl)c1)N1CCC(C(=O)N2CCN(Cc3ccccc3)CC2)CC1", "hERG current change (%, negative = inhibition) at 10uM": -56.2}
{"compound": "OC(CN1CCC(Cc2ccccc2)CC1)c1ccccc1", "note": "(stereo not shown)", "hERG current change (%, negative = inhibition) at 10uM": -52.9}
{"compound": "C=CCn1c(SCC(=O)N2CCN(c3ccccc3)CC2)nnc1-c1ccco1", "hERG current change (%, negative = inhibition) at 10uM": -25.7}
{"compound": "Cc1cc(C)c2nc(C)cc(Nc3ccc(C(=O)N(C)C)cc3)c2c1", "hERG current change (%, negative = inhibition) at 10uM": -28.1}
{"compound": "COc1ccccc1CNC(=O)COC(=O)c1ccc(C)s1", "hERG current change (%, negative = inhibition) at 10uM": 3.82}
{"compound": "CCOC(=O)c1ccc(NC(=O)c2nn(CC)cc2Br)cc1", "hERG current change (%, negative = inhibition) at 10uM": 5.3}
{"compound": "O=C(NCCCN1CCOCC1)C(=O)NCc1ccco1", "hERG current change (%, negative = inhibition) at 10uM": -1.68}
{"compound": "CCC1=NN(C(=O)Cc2ccccc2)C(O)(c2ccncc2)C1", "note": "(stereo not shown)", "hERG current change (%, negative = inhibition) at 10uM": 28.9}
{"compound": "COc1cc(NC(=O)Cc2c(C(=O)O)n(C)c3ccccc23)cc(OC)c1OC", "hERG current change (%, negative = inhibition) at 10uM": 35}
{"compound": "CN(CC(=O)NC1CCN(Cc2ccccc2)CC1)S(=O)(=O)c1ccc(Br)s1", "hERG current change (%, negative = inhibition) at 10uM": -18}
{"compound": "COc1ccc(C(CCNCc2ccc(N(C)C)cc2)c2ccccc2)cc1", "note": "(stereo not shown)", "hERG current change (%, negative = inhibition) at 10uM": -72.2}
{"compound": "COc1ccc(CCNC(=O)C2CC3Cn4c(nc5ccccc54)C3N2c2ccccc2)cc1", "note": "(stereo not shown)", "hERG current change (%, negative = inhibition) at 10uM": -7.57}
{"compound": "O=C(NNC(=O)C1COc2ccccc2O1)c1cccc([N+](=O)[O-])c1", "note": "(stereo not shown)", "hERG current change (%, negative = inhibition) at 10uM": -7.35}
